# Screening results (PubChem BioAssay)
# HP1b binding inh = HP1-beta chromodomain-methylated histone interaction inhibition; P83916; AlphaScreen HP1-beta / biotin-H3K9me3 peptide binding; Potency, µM (titrated, usually from 114 µM), for the others: top-dose activity change, negative = inhibition, hits mostly inhibitors; 390,000 compounds, 0.56% hits; further: nearly all actives have a fitted effect of over 70% in size
# Target sequence (P83916 whole entry, looked up): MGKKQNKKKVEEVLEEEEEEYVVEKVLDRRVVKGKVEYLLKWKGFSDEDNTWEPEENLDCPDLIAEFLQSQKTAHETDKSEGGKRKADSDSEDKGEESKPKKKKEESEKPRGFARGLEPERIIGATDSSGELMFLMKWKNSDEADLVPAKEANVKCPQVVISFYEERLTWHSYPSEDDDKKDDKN
#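 AlphaScreen: HP1-beta (50 nM) preformed 30 min with biotin-H3(1-18)K9me3 peptide (50 nM) in PBS pH 7.4, 0.01% Tween-20. Compound added for 30 min at RT, then streptavidin donor/nickel chelate acceptor beads (10 ug/mL) for 30 min.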
# G9a block = G9a (human) methyltransferase inhibition; Q96KQ7; G9a H3K9 monomethylation, AlphaScreen, 2 h; Potency, µM (titrated, usually from 102 µM), without a hit: at the top dose activity, negative = inhibition, actives largely listed as inhibitors; 350,000 compounds, 8.8% hits; AID 504332; further: on the % scale 0 is the no-effect control and ±100 the full control effect; nearly all actives have a fitted effect of over 75% in size
# Target sequence (Q96KQ7 913-1193 limits assumed): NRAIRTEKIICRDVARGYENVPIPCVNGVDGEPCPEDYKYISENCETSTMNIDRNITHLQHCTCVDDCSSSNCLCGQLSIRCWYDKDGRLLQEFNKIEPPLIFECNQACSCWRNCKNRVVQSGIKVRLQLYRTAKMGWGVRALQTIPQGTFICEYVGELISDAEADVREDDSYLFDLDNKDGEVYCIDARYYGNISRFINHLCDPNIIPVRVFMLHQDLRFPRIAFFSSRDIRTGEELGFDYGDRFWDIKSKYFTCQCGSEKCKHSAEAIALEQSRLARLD
#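 Quantitative HTS format: methyltransferase activity on a biotin-tagged H3K9 peptide is measured by AlphaScreen, using a rabbit anti-monomethyl-H3K9 antibody with streptavidin donor and anti-IgG acceptor beads. Final levels are 20 nM enzyme, 500 nM peptide, 20 uM SAM; 2 h RT.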
# JMJD2A Tudor inh = blocks the human JMJD2A Tudor domain; O75164; AlphaScreen JMJD2A-Tudor / H3K4me3 peptide binding; Potency, µM (highest dose often 114 µM), for inactives: at the highest dose activity change, negative = inhibition, most hits filed as inhibitors; 390,000 compounds, 4.4% hits; further: on the % scale 0 is the no-effect control and ±100 the full control effect; nearly all actives have a fitted effect of over 50% in size
# BAZ2B block = blocks human BAZ2B; Q9UIF8; AlphaScreen BAZ2B-H3K14Ac peptide displacement; Potency, µM (titrated, usually from 114 µM), for inactives: at the top dose activity change, negative = inhibition, most hits filed as inhibitors; 360,000 compounds, 4.4% hits; AID 504333; further: on the % scale 0 is the no-effect control and ±100 the full control effect; nearly all actives have a fitted effect of over 60% in size
#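 AlphaScreen luminescence quantifies BAZ2B engagement of H3K14Ac peptide; the protein and biotinylated peptide are both at 50 nM final, buffer PBS pH 7.4 with 0.01% Tween-20, all steps at room temperature.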
# GLS inh = blocks human kidney-isoform glutaminase activity; Potency, µM (series often up to 45.5 µM), for the others: at the top dose activity change, negative = inhibition, most hits filed as inhibitors; AID 624170; O94925; 410,000 compounds, 0.21% hits; GLS enzymatic activity, qHTS titration; further: on the % scale 0 is the no-effect control and ±100 the full control effect
#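 Human kidney-isoform GLS in 45 mM KH2PO4 pH 8.2, 0.02% Tween-20, with compound, started with 1mM L-Glutamine (added stock). Glutamate oxidase/HRP/Amplex red coupled fluorescence read at start and after 30 min at RT.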
# * hit, by the source's call; u = inconclusive; x = no result shown; [ ] = another dose, or the depositor's remark. Most compounds without a hit are left out; they make up all but 10% or so of the library. The call rests on the fitted dose curve; in most records, active means well fitted curve in the direction sought with a large enough effect; inconclusive means small, poorly fitted or top-dose-only effect, or another doubt; inactive means no such curve, though single readings can be large; an effect the other way counts as inactive or inconclusive. Potency means the concentration at half of the fitted maximal effect.
SMILES,HP1b binding inh,G9a block,JMJD2A Tudor inh,BAZ2B block,GLS inh
CN(C)CCCNc1ncnc2sc(-c3ccccc3)cc12,u,u,5.62µM*,56.2µM*,3.0%
Cc1ccc2[nH]c3c(c2c1)CN(C(=O)CN1CCCc2ccccc21)CC3,u,3.16µM*,28.2µM*,-14.3%,1.8%
COc1ccc2nc(NC(=O)CSc3n[nH]c(N)n3)sc2c1,13.0%,56.2µM*,-24.6%,6.0%,25.3%
CCOC(=O)c1c(NC(=O)COC(=O)c2ccccn2)sc(C)c1C,28.0%,u,6.4%,u,-1.0%
Cc1ccc(S(=O)(=O)N2CCN(Cc3nc4ccccc4n3C)CC2)cc1,10.0%,-13.0%[59 µM],-19.6%,-21.1%,0.6%
CC(C)N(C(=O)c1ccc(C(=O)Nc2ccc([N+](=O)[O-])cc2)cc1)C(C)C,28.9%,1.6%,-2.1%,-5.6%,-9.9%
COc1ccc(Cl)cc1NS(=O)(=O)c1cccc(C(=O)NCC(C)(C)N2CCOCC2)c1,36.0%,19.6%[12.7 µM],-21.2%,6.3%,-1.5%
FC(F)(F)c1ccc(/C=N/n2c(C3CCCCC3)n[nH]c2=S)cc1,7.0%,50.1µM*,u,-26.0%,1.2%
COC(=O)c1sccc1NC(=O)c1ccnn1C,16.1%,-9.7%,2.8%,-11.4%,-12.4%
COc1ccc(N2CCN(C(CNC(=O)c3c(F)cccc3F)c3ccc4c(c3)OCO4)CC2)cc1 (stereo not given),-11.4%[57 µM],10µM*,50.1µM*,u,59.4%
Cc1ccnn1C(C)C(=O)O (stereo not given),-0.7%,50.1µM*,-30.3%,-20.8%,0.8%
CC(C)(C)CC(=O)Nc1nnc2n1CCS2,13.9%[57 µM],38.0%[59 µM],-8.4%,-3.5%,-7.7%
O=C(c1ccncc1)N1CCN(C(=O)c2cccc3ccccc23)CC1,39.1%,-6.3%[59 µM],-10.8%,-19.3%,-9.4%
Cc1c(O)c(CN2CCCC2)cc2c3c(c(=O)oc12)CCC3,-6.7%,-27.9%,-19.0%,u,24.2%
O=C(/C=C/c1ccco1)N(Cc1ccccc1)C1CCS(=O)(=O)C1 (stereo not given),26.0%,35.5µM*,-14.7%,-27.6%,-10.4%
CC1=NN(c2ccccc2)C(=O)C1N=Nc1ccccc1 (stereo not given),u,0.891µM*,u,3.16µM*,10.2%
Cc1cc(N)n(-c2ccc(Oc3ccccc3)c(S(=O)(=O)O)c2)n1,23.3%,50.1µM*,-32.2%,56.2µM*,-5.3%
Cc1c(O)ccc2c(CN3CCN(Cc4ccccc4)CC3)cc(=O)oc12,25.1%,-12.9%,-22.1%,2.4%,24.1%
COc1ccc(N2CCN(CC(=O)Nc3nc4c(s3)CC(C)CC4)CC2)cc1 (stereo not given),u,10µM*,50.1µM*,x,33.8%
COc1ccc(S(=O)(=O)CC(=O)c2cc3cccc(C)c3oc2=O)cc1,28.3%,50.1µM*,-32.9%,-34.1%,-1.1%
O=C(CCn1cccc1)NCc1ccc2c(c1)OCO2,u,u,u,50.1µM*,-0.6%
CC1=CC(c2ccccc2)NC(=S)N1 (stereo not given),31.8%,-4.1%[59 µM],-31.8%,5.2%,-5.2%
Cc1cccc(NC(=O)COc2coc(CN3CCN(Cc4ccccc4)CC3)cc2=O)c1,18.2%,3.6%[0.501 µM],-15.1%,3.9%,-9.7%
C=CC[n+]1ccc(/C=C2\C=Cc3cc(C)ccc3N2CC)c2ccccc21,u,14.1µM*,20µM*,14.1µM*,2.0%
CCOC(=O)CC1(C)NC(C(=O)O)C(C)(C)S1 (stereo not given),-12.8%,x,5.01µM*,x,20.6%
SMILES,HP1b binding inh,G9a block,JMJD2A Tudor inh,BAZ2B block,GLS inh
CCc1ccc(-c2ccc(SCC(=O)NC3CCCC3)nn2)cc1,x,x,x,x,6.2%
CCOc1ccc2nc(N3CCCC(C(=O)Nc4c(C)cccc4C)C3)sc2c1 (stereo not given),8.7%,1.8%[59 µM],-18.5%,2.9%,-3.3%
S=c1[nH]c2ccccc2n2c(=S)[nH]nc12,19.1%,1.78µM*,22.4µM*,50.1µM*,7.4%
C=CCSc1nc(N)c(NC(=O)c2ccco2)c(=O)[nH]1,28.6%,x,-5.6%,x,25.5%
CC(C)C[C@@H]1NC(=O)[C@H](Cc2ccc(O)cc2)NC(=O)[C@H](CCC(N)=O)NC(=O)c2cc([N+](=O)[O-])cc(I)c2NCC[C@@H](C(N)=O)NC1=O,x,7.08µM*,x,50.1µM*,x
CC(OC(=O)CCN=C1NS(=O)(=O)c2ccccc21)C(=O)N(C)c1ccccc1 (stereo not given),10.6%,-0.5%,-11.7%,-4.7%,-0.7%
CCOc1ccc(C(=O)OCCN(C)C)cc1,32.0%,-23.4%,u,-5.1%,-3.8%
COc1cc(NS(=O)(=O)c2ccc(N/C=C(\C=O)c3nc4ccccc4o3)cc2)nc(OC)n1,6.3%,35.5µM*,79.4µM*,79.4µM*,-3.4%
CC(=O)C1=C(O)C(=O)N(c2ccc(S(N)(=O)=O)cc2)C1c1ccc([N+](=O)[O-])cc1 (stereo not given),21.7%,12.7%[0.501 µM],-7.4%,u,-6.3%
NC(=O)c1ccc[n+]([C@@H]2O[C@H](COP(=O)([O-])OP(=O)(O)OC[C@H]3O[C@@H](n4cnc5c(N)ncnc54)[C@@H](O)[C@@H]3O)[C@@H](O)[C@@H]2O)c1,x,9.4%[21.5 µM],x,x,-0.9%[20 µM]
CC(C)COc1ccc(C(=O)N(CC(=O)Nc2ccccc2C(F)(F)F)Cc2ccco2)cc1,-6.5%,-10.4%[2.33 µM],-25.2%,-9.7%,-0.8%
O=C(O)c1cccc(-c2ccc(/C=N/NC(=O)c3cccnc3)o2)c1,18.8%,12.6µM*,u,u,-4.8%
COc1ccc(C2CC(=O)c3cc(-c4nc(-c5cccc([N+](=O)[O-])c5)cs4)c(=O)n(-c4cccc(C)c4)c3C2)cc1 (stereo not given),19.6%,15.8µM*,-25.3%,-19.4%,-2.6%
CC1(C(=O)NCCC#N)CCN1C(=O)CC(c1ccccc1)c1ccccc1 (stereo not given),x,x,x,x,0.2%
CCn1c(=S)sc2c(=O)n(-c3ccccc3)c(=S)[nH]c21,3.4%,10µM*,-18.5%,-1.4%,0.7%
Cc1ccc(CNC(=O)COc2ccc(C)nc2[N+](=O)[O-])cc1,32.2%,-7.0%[59 µM],-6.3%,8.3%,-4.3%
C=CCc1cccc2ccc(=O)oc12,37.6%,16.9%[59 µM],7.8%,-17.0%,-2.0%
Cc1cc(O)c(N=Cc2cc3c(cc2[N+](=O)[O-])OCO3)cc1C,-38.9%,x,3.55µM*,x,u
O=C(O)/C=C\C(=O)Nc1ccc(N2CCN(c3cccc(Cl)c3)CC2)cc1,u,x,-10.5%[11.4 µM],35.5µM*,7.4%
CCc1noc(C)c1C(=O)N(CCCOC)c1c(N)n(Cc2ccccc2)c(=O)[nH]c1=O,39.6%,6.8%[0.501 µM],-9.9%,0.3%,-18.1%
